Measured values published in PubChem BioAssay (NCATS).
Results filed as inconclusive are left out. Calls of active or inactive are those of the source. The call rests on the fitted dose curve; in most records, active means well fitted cell-killing curve with a large enough effect; inconclusive means small, poorly fitted or top-dose-only effect, or effect the other way; inactive means flat fitted curve, though single readings scatter.

Assay: qHTS assay for cell viability of the p53RE-bla HCT-116 cell line (AID 743292); further: nearly all actives have a fitted effect of over 55% in size
Conditions: p53RE-bla HCT-116 viability, ATP luminescence, 16 h; series mostly up to 95 µM
Description: U.S. Tox21 Program National Center for Advancing Translational Sciences [NCATS] NIH Chemical Genomics Center [NCGC] U.S. Environmental Protection Agency [EPA] National Institutes of Environmental Health Sciences [NIEHS] National Toxicology Program [NTP] U.S. Food and Drug Administration [FDA] Tox21 Assay Overview: The CellTiter-Glo Luminescent Cell Viability Assay (Promega, Madison, WI) is a homogeneous method to determine the number of viable cells in culture based on quantitation of the ATP present, which signals the presence of metabolically active cells. This cell viability assay was used to screen environmental chemicals in the CellSensor p53RE-bla HCT-116 cell line (Invitrogen).
Tox21 Assay Protocol Summary: Cell viability after compound treatment was measured using a luciferase-coupled ATP quantitation assay (CellTiter-Glo viability assay, Promega, Madison, WI) in CellSensor p53RE-bla HCT-116 cell line (Invitrogen). Total intracellular ATP content corresponds to the number of metabolically competent cells after compound treatment. The cells were dispensed at 4,000 cells/5 uL/well in 1,536-well white/solid bottom assay plates using a Flying Reagent Dispenser (Aurora Discovery, San Diego, CA). The cells were incubated for 5 h at 37 C, followed by the addition of 23 nL of compounds dissolved in DMSO, positive controls or DMSO only using a pintool work station (Kalypsys, San Diego, CA). The assay plates were incubated for 16 h at 37 C, followed by the addition of 5 uL/well of CellTiter-Glo reagent. After 30 min incubation at room temperature, the luminescence intensity of the plates was measured using a ViewLux plate reader (PerkinElmer, Shelton, CT).

SMILES | outcome
C[C@]12C=CC(=O)C=C1CC[C@H]1[C@@H]3C[C@@H](O)[C@](O)(C(=O)CO)[C@@]3(C)C[C@H](O)[C@@]12F | inactive
O=c1[nH]c(=O)n([C@H]2C[C@H](O)[C@@H](CO)O2)cc1Br | inactive
Nc1nc(N)c2nc(-c3ccccc3)c(N)nc2n1 | inactive
Nc1ncn([C@@H]2O[C@H](CO)[C@@H](O)[C@H]2O)c(=O)n1 | inactive
CCCCOCCOCCOCc1cc2c(cc1CCC)OCO2 | inactive
CN=C(NC#N)NCCSCc1nc[nH]c1C | inactive
COC(=O)[C@H]1[C@H]2C[C@@H]3c4[nH]c5cc(OC)ccc5c4CCN3C[C@H]2C[C@@H](OC(=O)c2cc(OC)c(OC)c(OC)c2)[C@@H]1OC | inactive
O=C(O)CCCCCCCC(=O)O | inactive
CC(=O)Nc1nnc(S(N)(=O)=O)s1 | inactive
CC(C)(Oc1ccc(CCNC(=O)c2ccc(Cl)cc2)cc1)C(=O)O | inactive
NC(=Nc1ccccc1)Nc1ccccc1 | inactive
NC(=O)N1c2ccccc2C=Cc2ccccc21 | inactive
CC(=O)[C@@]1(O)CC[C@H]2[C@@H]3CCC4=CC(=O)CC[C@]4(C)[C@H]3CC[C@@]21C | inactive
COc1cc(Cc2cnc(N)nc2N)cc(OC)c1OC | inactive
COc1ccc(CN(CCN(C)C)c2ccccn2)cc1 | inactive
Cc1ccc(S(=O)(=O)NC(=O)NN2CCCCCC2)cc1 | inactive
CCCCNC(=O)NS(=O)(=O)c1ccc(C)cc1 | inactive
C[C@]12CCC(=O)C=C1CC[C@@H]1[C@@H]2C(=O)C[C@@]2(C)[C@H]1CC[C@]2(O)C(=O)CO | inactive
